From PubChem BioAssay AID2472 (National Center for Advancing Translational Sciences (NCATS), 2010)
Hit rate of the full screen: of about 290,000 compounds, about 2,000 (0.69%) were called active. Only a selection was taken, and actives are over-represented in it overall. Unmarked numbers belong to inactive results. Cut-off read from the data, not from the text of the source: active = activity change below about -30%; inactive = the rest, inconclusive results apart.
% is set by controls: 0 for no effect and ±100 for the full control effect.

Assay: qHTS Assay for Inhibitors of Fructose-1,6-bisphosphate Aldolase from Giardia Lamblia: Coupling assay counterscreen
Conditions: coupling enzyme system counterscreen, AmpLite Red fluorescence; at 58.2 µM (top of the series)
In short: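 Final compound at 57.5 uM, incubated 10 min at RT with coupling enzyme reagent (glyceraldehyde-3-phosphate), then 20 min with substrate and AmpLite Red detection. Fluorescence read at 525/598 nm; tests interference with the coupling assay, not aldolase inhibition.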
Compound `Cc1cc(C)cc(NC(=O)NCc2ccccn2)c1` has an activity change, negative = inhibition of -0.5%.
For `CCOC(=O)c1cc2c(ccn2C)n1CC(=O)N1CCC(C)CC1`, the activity change, negative = inhibition was -41.2% (active).
With `CC(C)(C)c1ccc(NC(=O)NCc2ccco2)cc1` the activity change, negative = inhibition was -0.174%.
For `O=[N+]([O-])c1ccc(O)c(/C=N/Nc2ccccc2[N+](=O)[O-])c1`, the activity change, negative = inhibition was 0.257%.
For `CCOC(=O)C1(CCOc2ccccc2)CCN(Cc2cc(OC)c(O)cc2Cl)CC1`, the activity change, negative = inhibition was -3.97%.
For `CCC(C)NC(=O)c1c(N)n(/N=C/c2cccs2)c2nc3ccccc3nc12` (configuration not stated), the activity change, negative = inhibition was 5.17%.
In the case of `C=CCc1ccccc1OCC(=O)N/N=C/c1ccccc1OCC`, the activity change, negative = inhibition is reported as -30.1% (active).
With `Cc1c(Cl)cccc1NC(=O)NCc1ccc(C)n1C` the activity change, negative = inhibition was 0.306%.
With `Cc1ccc(OCC(=O)NC(C)c2ccccc2)c([N+](=O)[O-])n1` (configuration not stated) the activity change, negative = inhibition was 0.28%.
`COCc1cc(C)n(CC(=O)NCC2CCCO2)c(=O)c1C#N` (configuration not stated) showed an activity change, negative = inhibition of 0.717%.
`CCCCN(CC)C(=O)C1CCCN(S(=O)(=O)c2cccc3nsnc23)C1` (configuration not stated) gave an activity change, negative = inhibition of -1.17%.
`Cc1cc(C)c([N+](=O)[O-])cc1-c1ccc(/C=N/NC(=O)c2nonc2N)o1` showed an activity change, negative = inhibition of 2.52%.
`Cc1ccc(C(=O)NC2CCN(C(=O)Nc3ccc(F)cc3)CC2)cc1` gave an activity change, negative = inhibition of -0.456%.
In the case of `Cc1ccccc1-n1nc(C)c2cc(C(=O)NC3CC3)sc21`, the activity change, negative = inhibition is reported as 5.2%.
In the case of `CN(CCOc1ccccc1)C(=O)c1cc(COc2c(F)cccc2F)on1`, the activity change, negative = inhibition is reported as -0.542%.
`CNC(=O)N1c2ccccc2C=Cc2ccccc21` showed an activity change, negative = inhibition of -0.0842%.
For `CCN(CC)c1ccc2cc(C(N)=O)/c(=N\NC(=O)c3ccncc3)oc2c1`, the activity change, negative = inhibition was -7.4%.
With `COC(=O)C1=C(C(=O)OC)[C@@H]2Nc3ccccc3[C@@]23C[C@@H](C(=O)OC)N(S(=O)(=O)c2ccc([N+](=O)[O-])cc2)C3=N1` the activity change, negative = inhibition was -1.96%.
`O=C(O)CCC(=O)NCc1ccc(C(=O)O)cc1` gave an activity change, negative = inhibition of 3.84%.
For `O=[N+]([O-])c1ccc(C=Nc2ccc(Cl)cc2Cl)s1`, the activity change, negative = inhibition was -32% (active).
Work on `COC(=O)c1ccc(OCC(=O)NC(C)(C)C)cc1` yielded an activity change, negative = inhibition of -2.25%.
Compound `CCOC(=O)c1cc2occc2n1CC(=O)NC1CCC(C)CC1` (configuration not stated) has an activity change, negative = inhibition of -0.298%.
With `CCCc1cc(=S)n2c([nH]c3ccccc32)c1C#N` the activity change, negative = inhibition was -7.83%.
For `Oc1cc2c(cc1O)CN(C(=S)NCCc1ccc(Cl)cc1)CCC2`, the activity change, negative = inhibition was -10.5%.
`CC(C)(C)c1cc(C(=O)N/N=C/c2ccc([N+](=O)[O-])s2)n[nH]1` gave an activity change, negative = inhibition of 1.27%.
`COc1ccc(-c2nc3c(c4c2C[C@H](c2ccccc2)OC4)CN(C(=O)c2ccco2)CC3)c(C)c1` gave an activity change, negative = inhibition of -0.274%.
`Cc1cccc(C(=O)Nc2ccc(C(=O)/C=C/c3cccs3)cc2)c1` showed an activity change, negative = inhibition of -6.98%.
For `Cn1c(=O)c2cn(-c3cccc4ccccc34)cc2n(C)c1=O`, the activity change, negative = inhibition was -34.2% (active).
In the case of `COc1ccc2[nH]cc(CCNc3cc(-c4ccccc4CN(C)C)ncn3)c2c1`, the activity change, negative = inhibition is reported as -1.84%.
Compound `COc1cnc(SCc2ccc(Cl)c(Cl)c2)nc1Cl` has an activity change, negative = inhibition of 1.35%.
Work on `O=C(Nc1ccccc1N1CCOCC1)c1ccc(OCc2cscn2)cc1` yielded an activity change, negative = inhibition of -3.06%.
`O=C(CN1CCOCC1)N/N=C/c1ccc(-c2ccc(Br)cc2)o1` showed an activity change, negative = inhibition of -3.01%.
In the case of `Cc1ccc2cc3cc(C(=O)N4CCCCCC4)oc3nc2c1`, the activity change, negative = inhibition is reported as -75.9% (active).
`CC(=O)Nc1ccc(N2C(=O)C3C4C=CC(CC4)C3C2=O)cc1` (configuration not stated) gave an activity change, negative = inhibition of -0.366%.
`CC(C)N1CCc2c(sc(NC(=O)Cc3ccccc3)c2C#N)C1` gave an activity change, negative = inhibition of -3%.
`Cc1cc(C(F)F)n2nc(C(=O)Nc3ccc(S(=O)(=O)NC45CC6CC(CC(C6)C4)C5)cc3)nc2n1` showed an activity change, negative = inhibition of 0.756%.
`O=C(Nc1cc(C(=O)Nc2ccc(S(=O)(=O)O)cc2)cc(C(=O)Nc2ccc(S(=O)(=O)O)cc2)c1)Nc1cc(C(=O)Nc2ccc(S(=O)(=O)O)cc2)cc(C(=O)Nc2ccc(S(=O)(=O)O)cc2)c1` showed an activity change, negative = inhibition of 4.94%.
In the case of `COc1ccc(CCC(C)N2CCc3ccccc3C2)cc1` (configuration not stated), the activity change, negative = inhibition is reported as -2.37%.
In the case of `CCOC(=O)c1c(C)[nH]c(C)c1S(=O)(=O)N(C)CC(=O)Nc1ccccc1C`, the activity change, negative = inhibition is reported as 0.829%.
`Cc1cccc2[nH]c(CN(C)C(=O)C3CCC(=O)N(CCc4ccccc4)C3)nc12` (configuration not stated) showed an activity change, negative = inhibition of 2.15%.
With `CCN1CCN(c2sc(S(C)(=O)=O)nc2S(=O)(=O)c2ccc(Cl)cc2)CC1` the activity change, negative = inhibition was 1.03%.
With `COc1ccc2c(c1)N(C)/C(=C1/SC(=S)N(NC(C)=O)C1=O)S2` the activity change, negative = inhibition was -2.99%.
In the case of `Cc1ccc(C(=O)N2CCCCCC2)cc1Br`, the activity change, negative = inhibition is reported as 0.385%.
For `COc1cc(NC(=O)c2ccccc2)c(OC)cc1NC(=O)Cc1ccccc1`, the activity change, negative = inhibition was -0.254%.
In the case of `COC(=O)c1cc2c(ccn2C)n1C`, the activity change, negative = inhibition is reported as -5.9%.
`CCOC(=O)c1c(C)[nH]c(C(=O)NCc2ccccc2OC)c1C` showed an activity change, negative = inhibition of 6.66%.
With `COC(=O)N1C(/C=C/C=C/c2ccc(OC)cc2)=Cc2ccccc2C1CC(C)=O` (configuration not stated) the activity change, negative = inhibition was -0.194%.
In the case of `CCn1nccc1C(=O)Nc1ccc(S(=O)(=O)NC23CC4CC(CC(C4)C2)C3)cc1`, the activity change, negative = inhibition is reported as -40.9% (active).
For `COc1cc(N=Cc2c(O)[nH]c3ccccc23)cc(OC)c1OC`, the activity change, negative = inhibition was -1.7%.
Compound `CC1(c2ccc3ccccc3c2)NC(=O)N(CC(N)=O)C1=O` (configuration not stated) has an activity change, negative = inhibition of -1.62%.
`Cc1cc2c(cc1S(=O)(=O)NCc1ccc(Cl)cc1)OCC(=O)N2` showed an activity change, negative = inhibition of 1.64%.
In the case of `COc1ccc(S(=O)(=O)/N=C2\C=C(NS(=O)(=O)c3ccccc3)C(=O)c3ccccc32)cc1`, the activity change, negative = inhibition is reported as -39.6% (active).
`COc1ccc(-c2c(-c3ccc(OC)cc3O)nc(C)nc2C(F)(F)F)cc1` gave an activity change, negative = inhibition of 2.62%.
`COc1ccc(-c2c3c(=O)n(C)c(=O)n(C)c3cn2-c2cccc(OC)c2)cc1` showed an activity change, negative = inhibition of 3.67%.
Work on `C=C(C)CNC(=S)N/N=C/c1ccccc1OCC(=O)O` yielded an activity change, negative = inhibition of 7.3%.
For `Cc1ccc(CNC(=O)C2(C(F)(F)F)C/C(=C\CCO)CCCO2)o1` (configuration not stated), the activity change, negative = inhibition was 3.8%.
`O=C1C(Cl)=C(N2CCOCC2)C(=O)N1c1ccccc1` showed an activity change, negative = inhibition of 4.18%.
Work on `COC(=O)C(C(=O)OC)[C@@H](NC=O)c1ccccc1` yielded an activity change, negative = inhibition of 1.57%.
For `Cc1cc2nc3c(=O)n(Cc4ccccc4)c(=O)[nH]c3nc2cc1N`, the activity change, negative = inhibition was -26.3%.
In the case of `N#CC1=C(N)Oc2n[nH]c(CSc3ccccc3)c2C12C(=O)Nc1ccccc12` (configuration not stated), the activity change, negative = inhibition is reported as -1.05%.
Compound `COc1ccc(C2CC(O)(c3ccccc3)Oc3cc(C)cc(C)c32)cc1` (configuration not stated) has an activity change, negative = inhibition of -4.71%.
For `O=C(CN1C(=O)COc2ccccc21)NCCN1CCc2ccccc2C1`, the activity change, negative = inhibition was -31.2% (active).
`COc1ccc(Cl)cc1NC(=O)COC(=O)C(CC(C)C)N1C(=O)C2CC=CCC2C1=O` (configuration not stated) showed an activity change, negative = inhibition of -0.682%.
In the case of `Cc1coc2c(O)cc3c(c12)OC1(N2CCCCC2)C(=O)NCCCC31` (configuration not stated), the activity change, negative = inhibition is reported as -43.7% (active).
In the case of `Cc1ccc(/C=N/NC(=O)CNC(=O)COc2ccccc2)o1`, the activity change, negative = inhibition is reported as 0.654%.
Compound `CNS(=O)(=O)c1ccc(NC(=O)Nc2ccc3c(c2)OCO3)cc1` has an activity change, negative = inhibition of -1.22%.
With `COc1ccc(OC)c(-n2cc3c(=O)n(C)c(=O)n(C)c3c2)c1` the activity change, negative = inhibition was -33.3% (active).
With `Cc1ccccc1-n1nc(C)c2c1N=C1C(Cl)=CC(Cl)=CN1C2c1ccc(C(=O)O)cc1` (configuration not stated) the activity change, negative = inhibition was -39.1% (active).
`COc1ccc(C(=O)N2CCC3(CC2)CCN(c2ccccn2)CC3)cc1` showed an activity change, negative = inhibition of -4.93%.
In the case of `COCCNC(=O)Nc1ccc2nc(-c3ccco3)c(-c3ccco3)nc2c1`, the activity change, negative = inhibition is reported as -35% (active).
In the case of `COc1ccc2c(c1)C=CC1(O2)N(CCO)c2ccccc2C1(C)C` (configuration not stated), the activity change, negative = inhibition is reported as -47.2% (active).
With `Cc1cc(C)c(/C=C2\C(=O)Nc3ccccc32)[nH]1` the activity change, negative = inhibition was -3.49%.
With `C=CCn1c(N)c(S(=O)(=O)c2cccs2)c2nc3ccccc3nc21` the activity change, negative = inhibition was -35.3% (active).
`CCOC(=O)c1ccccc1NC(=O)COC(=O)CCC(=O)N1CCOCC1` gave an activity change, negative = inhibition of 1.14%.
For `O=C(CCCn1c(SCC(=O)c2ccccc2)nc2ccccc2c1=O)NCC1CCCO1` (configuration not stated), the activity change, negative = inhibition was -0.079%.
In the case of `COc1ccc(N2CCN(C(=O)CCSCc3ccccc3F)CC2)cc1`, the activity change, negative = inhibition is reported as 2.76%.
For `Nc1ccc2nc3c(=O)[nH]c(=S)[nH]c3nc2c1`, the activity change, negative = inhibition was -35.7% (active).
`COc1cccc(-c2coc3cc4oc(=O)c(CC(=O)O)c(C)c4cc23)c1` showed an activity change, negative = inhibition of 12.3%.
`Cc1cccc(OC(C)C(=O)N2CCc3ccccc3C2)c1` (configuration not stated) showed an activity change, negative = inhibition of 3.66%.
With `CC(C)CC[n+]1ccn(C2=C([O-])c3ccccc3C(=O)/C2=N\S(=O)(=O)c2ccccc2)c1` the activity change, negative = inhibition was -54.9% (active).
`Cc1cccc(OCC(=O)NCCNC(=O)c2cccnc2)c1` gave an activity change, negative = inhibition of 0.0752%.
`CN(C)/C=C1/C(=O)Nc2ccccc21` showed an activity change, negative = inhibition of 2.47%.
With `Cc1[nH][nH]c(=O)c1C(c1ccc2c(c1)OCO2)c1c(C)[nH][nH]c1=O` the activity change, negative = inhibition was -3.39%.
In the case of `O=C(NCc1ccco1)O[C@@H]1C(=O)c2cc(Br)ccc2O[C@H]1c1ccc2c(c1)OCO2`, the activity change, negative = inhibition is reported as -0.223%.
In the case of `O=C(/C=C/c1ccc(N2CCOCC2)cc1)c1ccccc1`, the activity change, negative = inhibition is reported as -2.68%.
For `Cc1ccc(-c2c3c(=O)n(C)c(=O)n(C)c3cn2-n2cnnc2)cc1`, the activity change, negative = inhibition was 1.01%.
Compound `CCOC(=O)c1c(-c2ccc(C)cc2)csc1/N=C(\C)C1=C(O)c2ccccc2C1=O` has an activity change, negative = inhibition of 3.5%.
Compound `Clc1ccccc1-c1cc(NCCN2CCOCC2)ncn1` has an activity change, negative = inhibition of 2.16%.
Compound `COc1ccc(N2CCN(C(C)=C3C(=O)c4ccccc4C3=O)CC2)cc1` has an activity change, negative = inhibition of -5.52%.
In the case of `COC(=O)C1=C(C(=O)OC)[C@@H]2N(C)c3ccccc3[C@@]23C[C@@H](C(=O)OC)N(S(=O)(=O)c2cccs2)C3=N1`, the activity change, negative = inhibition is reported as -0.105%.
Work on `CC1=C(C(N)=O)C(c2ccc(F)cc2)n2nc(CCCO)nc2N1` (configuration not stated) yielded an activity change, negative = inhibition of -0.212%.
With `Cc1[nH][nH]c(=O)c1C(c1ccc(-c2ccc(Cl)cc2)o1)c1c(C)[nH][nH]c1=O` the activity change, negative = inhibition was -48.6% (active).
